A short description of experiment [1]: Cell Viability - LYMP2-015 (AID 971). Also: nearly all actives have a fitted effect of over 55% in size. As to conditions: LYMP2-015 lymphoblastoid cell viability; series mostly up to 92.2 µM. In a few lines: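 LYMP2-015 human lymphoblastoid cells (2500/well) in complete medium, compound-treated 24 h at 37 C; viability read as cellular ATP by CellTiter-Glo luminescence after 30 min at room temperature. AC50 from Hill-equation fits of qHTS concentration-response data.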

The nature of experiment [2]: Cell Viability - LYMP2-017 (AID 972). Also: nearly all actives have a fitted effect of over 55% in size. As to conditions: LYMP2-017 lymphoblastoid cell viability; series mostly up to 92.2 µM. The essentials: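 LYMP2-017 human lymphoblastoid cells (2500/well) settled 5 hr at 37 C, then exposed to compound 24 hr at 37 C in complete medium. Viability taken as intracellular ATP by CellTiter-Glo luminescence after 30 min at RT; AC50 from Hill fits.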

Experiment [3] can be described thus: Cell Viability - LYMP2-019 (AID 973). Also: nearly all actives have a fitted effect of over 55% in size. As to conditions: LYMP2-019 lymphoblastoid cell line viability; series mostly up to 92.2 µM. In a few lines: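 Human lymphoblastoid LYMP2-019 cells (2500/well) preincubated 5 h at 37 C, then treated 24 h at 37 C in complete medium. Viability by CellTiter-Glo ATP luminescence after 30 min at room temperature; AC50 from Hill fits.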

Experiment [4] in a line: Cell Viability - LYMP2-021 (AID 974).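 Also: compound exposure lasts 24 hours at 37 °C; nearly all actives have a fitted effect of over 55% in size.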 Particulars: LYMP2-021 lymphoblastoid cells viability; series mostly up to 92.2 µM. The essentials:
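Human lymphoblastoid LYMP2-021 cells, 2500/well in complete medium, treated 24 hours at 37 C. Intracellular ATP by CellTiter-Glo luminescence (30 min, RT); AC50 from Hill fits of concentration-response.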

Experiment [5] can be described thus: Cell Viability - LYMP2-023 (AID 975). As to conditions: LYMP2-023 lymphoblastoid cell viability; series mostly up to 92.2 µM. The essentials: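 LYMP2-023 human lymphoblastoid cells, 2500/well, preincubated 5 hr at 37 C, then compound-treated 24 hr at 37 C in complete medium. CellTiter-Glo luminescence (ATP) after 30 min at room temperature; AC50 from Hill-equation fits; tetraoctylammonium bromide positive control.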

A short description of experiment [6]: Cell Viability - LYMP2-025 (AID 976). Particulars: LYMP2-025 lymphoblastoid cell viability; series mostly up to 92.2 µM. In a few lines:
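Human lymphoblastoid LYMP2-025 cells, 2500/well, exposed 24 h at 37 C in complete medium in 1536-well qHTS. Viability as cellular ATP by CellTiter-Glo luminescence; AC50 from Hill fits of concentration-response data.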

Experiment [7] in a line: Cell Viability - LYMP2-002 (AID 977).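 Also: compound exposure lasted 24 h at 37 °C.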 As to conditions: LYMP2-002 lymphoblastoid cell viability, qHTS; series mostly up to 92.2 µM. The essentials: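 Human lymphoblastoid LYMP2-002 cells, 2500 per well, exposed to compounds for 24 h at 37 C in complete medium; viability read as intracellular ATP by CellTiter-Glo luminescence, AC50 from Hill fits.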
Experiment [8] is described as follows: Cell Viability - LYMP2-006 (AID 978). Also: nearly all actives have a fitted effect of over 60% in size. As to conditions: LYMP2-006 lymphoblastoid cell viability, qHTS; series mostly up to 92.2 µM. The essentials: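 Cells are seeded at 2500 per well and rested 5 hr at 37 C. Compounds are added across a concentration series for 24 hr at 37 C, after which ATP is quantified by luciferase luminescence.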
Experiment [9] is described as follows: Cell Viability - LYMP2-007 (AID 979).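 Also: cells exposed to compound for 24 h before reading; nearly all actives have a fitted effect of over 60% in size.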 Particulars: LYMP2-007 lymphoblastoid cell viability; series mostly up to 92.2 µM. The essentials: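 Human lymphoblastoid LYMP2-007 cells (2500/well) preincubated 5 h at 37 C, then treated 24 h at 37 C in complete medium. Viability by CellTiter-Glo ATP luminescence after 30 min at room temperature; AC50 from Hill fits.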

Experiment [10] in a line: Cell Viability - LYMP2-008 (AID 980). Also: nearly all actives have a fitted effect of over 60% in size. Particulars: LYMP2-008 lymphoblastoid cell viability, qHTS; series mostly up to 92.2 µM. In a few lines:
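LYMP2-008 lymphoblastoid cells (2500/well) plated 5 h, then treated 24 h at 37 C in complete medium. Viability read as intracellular ATP by CellTiter-Glo luminescence after 30 min at room temperature; AC50 from Hill fits.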

Experiment [11] is described as follows: Cell Viability - LYMP2-010 (AID 981). Also: nearly all actives have a fitted effect of over 55% in size. Also: potency is read from the fitted curve at half-maximal effect. As to conditions: LYMP2-010 lymphoblastoid cell viability, qHTS; series mostly up to 92.2 µM. In a few lines: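 Human lymphoblastoid LYMP2-010 cells (2500/well) treated 24 h at 37 C in complete medium; viability read as intracellular ATP by CellTiter-Glo luminescence. AC50 from Hill fits of concentration-response data; tetraoctylammonium bromide positive control.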

A short description of experiment [12]: Cell Viability - LYMP2-012 (AID 982). As to conditions: LYMP2-012 lymphoblastoid cell viability qHTS; series mostly up to 92.2 µM.
Experiment [13] can be described thus: Cell Viability - LYMP2-014 (AID 983). Also: nearly all actives have a fitted effect of over 50% in size. As to conditions: LYMP2-014 lymphoblastoid cells, viability qHTS; series mostly up to 92.2 µM. In a few lines:
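LYMP2-014 human lymphoblastoid cells, 2500/well, treated 24 h at 37 C in complete medium; viability by CellTiter-Glo ATP luminescence after 30 min at room temperature. AC50 from Hill fits of qHTS concentration-response; tetraoctylammonium bromide positive control.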

Experiment [14] can be described thus: Cell Viability - LYMP2-016 (AID 984). Also: nearly all actives have a fitted effect of over 55% in size. As to conditions: LYMP2-016 lymphoblastoid cell viability, qHTS; series mostly up to 92.2 µM. The essentials: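 Cells were seeded at 2500 per well and rested 5 hr before a 24 hr compound exposure at 37 C. Viability was then gauged as cellular ATP by luciferase luminescence, with AC50 values fitted to the Hill equation.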

Experiment [15] is described as follows: Cell Viability - LYMP2-018 (AID 985). Also: nearly all actives have a fitted effect of over 50% in size. As to conditions: LYMP2-018 lymphoblastoid cells, viability (qHTS); series mostly up to 92.2 µM. The essentials: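 Human lymphoblastoid LYMP2-018 cells, 2500/well, settled 5 hr at 37 C then exposed to compound 24 hr at 37 C; intracellular ATP measured by CellTiter-Glo luminescence. AC50 from Hill-equation concentration-response fits.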

Experiment [16] is described as follows: Cell Viability - LYMP2-020 (AID 986). Also: nearly all actives have a fitted effect of over 55% in size. As to conditions: series mostly up to 92.2 µM. The essentials: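 Human lymphoblastoid LYMP2-020 cells (2500/well) preincubated 5 h at 37 C, then treated 24 h at 37 C. Viability measured as intracellular ATP by CellTiter-Glo luminescence after 30 min at room temperature; AC50 from Hill fits.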
A short description of experiment [17]: Cell Viability - LYMP2-022 (AID 987). Also: nearly all actives have a fitted effect of over 55% in size. Particulars: LYMP2-022 lymphoblastoid cell viability; series mostly up to 92.2 µM. The essentials:
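LYMP2-022 lymphoblastoid cells (2500/well, complete medium) were treated with compounds for 24 hours at 37 C; intracellular ATP was then read by CellTiter-Glo luminescence after 30 min at room temperature. AC50 values were derived from Hill-equation fits.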

Experiment [18] in a line: Cell Viability - LYMP2-024 (AID 988). Also: nearly all actives have a fitted effect of over 60% in size. As to conditions: LYMP2-024 lymphoblastoid cell viability; series mostly up to 92.2 µM. The essentials: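 Human lymphoblastoid LYMP2-024 cells (2500/well) rested 5 hr, then treated with compound for 24 hr at 37 C in complete medium. Viability was measured as intracellular ATP by CellTiter-Glo luminescence. AC50 values came from Hill-equation fits.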

Experiment [19] is described as follows: Cell Viability - LYMP2-026 (AID 989). Also: nearly all actives have a fitted effect of over 50% in size. As to conditions: LYMP2-026 lymphoblastoid cell viability, qHTS; series mostly up to 92.2 µM. In a few lines:
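Human lymphoblastoid LYMP2-026 cells, 2500/well, exposed to compound 24 h at 37 C in complete medium. Viability as intracellular ATP by CellTiter-Glo luminescence; AC50 from Hill fits of qHTS concentration-response.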

Experiment [20] addresses Alpha-galactosidase A (Homo sapiens) (UniProt P06280). Put plainly: Counterscreen for Glucocerebrosidase Inhibitors: qHTS Assay for Human alpha-Galactosidase at pH 4.5 (AID 992). As to conditions: purified enzyme, fluorogenic substrate; series mostly up to 76.9 µM. In a few lines:
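Human enzyme (2 nM) with 80 uM 4-methylumbelliferyl alpha-D-galactopyranoside in 50 mM citric acid, 0.005% Tween-20, pH 4.5, 20 min at room temperature. Compounds 0.7 nM–77 uM; fluorescence Ex 365/Em 440 after pH 10 stop; AC50 from Hill fits.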

Molecules are shown by their SMILES. Inconclusive results are not listed. The source made the active and inactive calls. Calls follow the shape of the dose curve; as a rule, active = well fitted curve in the direction sought with a large enough effect; inconclusive = small, poorly fitted or top-dose-only effect, or another doubt; inactive = no such curve, though single readings can be large; an effect the other way counts as inactive or inconclusive.

Alpha-galactosidase A (Homo sapiens), sequence (P06280 whole entry, looked up): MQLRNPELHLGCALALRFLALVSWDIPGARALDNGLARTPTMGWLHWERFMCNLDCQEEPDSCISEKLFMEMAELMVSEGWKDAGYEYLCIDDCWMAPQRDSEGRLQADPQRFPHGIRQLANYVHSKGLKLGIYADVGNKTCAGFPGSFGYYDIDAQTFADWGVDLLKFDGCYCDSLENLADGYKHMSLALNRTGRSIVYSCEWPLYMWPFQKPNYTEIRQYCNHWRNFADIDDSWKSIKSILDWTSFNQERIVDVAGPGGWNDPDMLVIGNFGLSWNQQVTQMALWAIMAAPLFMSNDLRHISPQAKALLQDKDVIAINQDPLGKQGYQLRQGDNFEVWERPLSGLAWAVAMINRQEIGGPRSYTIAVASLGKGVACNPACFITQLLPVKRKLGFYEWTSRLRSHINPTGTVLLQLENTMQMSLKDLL

Turning to `Cc1ccc(N)cc1O`, the compound was classed as inactive in experiment [1], in experiment [2], in [3], in [4], in experiment [5] and in [6]. The compound was called inactive in experiment [7], in experiment [8], in [9], in experiment [10], in [12] and in experiment [13]. Moreover, the compound was classed as inactive in experiment [14], in experiment [15], in experiment [16], in [17], in experiment [18] and in [19]. Further, the Potency result in experiment [11] was “inactive”.

For `CC(=O)O[C@@H]1CC(C)=C2[C@H]1[C@H](C)CC[C@H]2/C=C(\C)C(=O)O`, the outcome in [1], in experiment [2], in experiment [3], in [4], in experiment [5] and in experiment [6] was inactive. The compound was called inactive in experiment [7], in experiment [8], in experiment [9], in [10], in experiment [12] and in experiment [13]. For the same compound, the outcome in [14], in [15], in [16], in experiment [17], in experiment [18] and in experiment [19] was inactive. Moreover, the Potency result in experiment [11] was “inactive”.

Take `Nc1ccccc1N`: the result in experiment [1], in experiment [2], in experiment [3], in [4], in experiment [5] and in experiment [6] was inactive. Further, the compound was called inactive in experiment [9], in experiment [12], in experiment [13], in experiment [14], in experiment [15] and in experiment [19]. In addition, the Potency in experiment [11] is 15.8 µM (active).

As to `CC(=O)O[C@H]1C(=O)[C@@]2(C)[C@H]([C@H](OC(=O)c3ccccc3)[C@]3(O)C[C@H](OC(=O)[C@H](O)[C@@H](NC(=O)c4ccccc4)c4ccccc4)C(C)=C1C3(C)C)[C@]1(OC(C)=O)CO[C@@H]1C[C@@H]2O`, in [20], the call was inactive.

The values above are taken from PubChem BioAssay (NCATS).
